The source of these data is PubChem BioAssay (Tox21).

Results filed as inconclusive are left out. Calls of active or inactive are those of the source. Unless noted, calls come from the whole dose curve; as a rule, active = well fitted curve in the direction sought with a large enough effect in the repeat runs; inconclusive = weak or mixed curves; inactive = no such curve, though single readings can be large; an effect the other way counts as inactive or inconclusive.

Experiment [1] can be described thus: qHTS assay to identify small molecule antagonists of the sonic hedgehog signaling (Shh) pathway (AID 1259369; calls by dose curve; note: nearly all actives have a fitted effect of over 45% in size). The gist of the method: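 3T3Gli1-Luc, conditioned-medium-stimulated, 24hr cpd, 37C/5% CO2; Gli1-driven firefly Luc luminescence after 30min RT with luciferase reagent. Cells plated 4hr before cpd.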
For orientation: In qHTS, concentration-response curves come from the screen itself.

The target in experiment [2] is Estrogen receptor beta (Homo sapiens) (UniProt Q92731). Description: qHTS assay to identify small molecule agonists of the estrogen receptor beta (ER-beta) signaling pathway (AID 1259377; active = well fitted activation curve with a large enough effect in the signal ratio in the repeat runs, not every such curve was filed as active; the % refers to the signal ratio). The gist of the method:
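HEK293T ER-beta-UAS-bla; 2% charcoal-stripped FBS; cells pre-incubated 6 hr, compound 16 hr, 37C/5% CO2; LiveBLAzer B/G FRET substrate 2 h RT; fluorescence intensity read.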

The target is the same in experiment [3]. Description: qHTS assay to identify small molecule antagonists of the estrogen receptor beta (ER-beta) signaling pathway (AID 1259378; active = well fitted inhibition curve with a large enough effect in the signal ratio in the repeat runs, not every such curve was filed as active; the % refers to the signal ratio). The gist of the method:
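ER-beta-UAS-bla HEK293T cells in 2% charcoal-stripped FBS medium treated with compound plus 1nM final 17-beta-estradiol for 16 hr at 37C. Beta-lactamase reporter read by FRET substrate fluorescence after 2 hours at room temperature.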

Experiment [4] can be described thus: qHTS assay to identify small molecule antagonists of the estrogen receptor beta (ER-beta) signaling pathway - cell viability counter screen (AID 1259382). Note: series mostly up to about 92 µM; nearly all actives have a fitted effect of over 55% in size. The gist of the method: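 Cells: ER-beta-UAS-bla HEK293T, 2,000/well, 2% CS-FBS, 6 hr settle. Cpd + E2 (1nM final), 16 hr, 37C/5% CO2. Bla FRET substrate 2 hr RT, then CellTiter-Glo 30 min RT, luminescence.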

Experiment [5] concerns the target Estrogen receptor (Homo sapiens) (UniProt P03372). Description: qHTS assay to identify small molecule agonists of the estrogen receptor alpha (ER-alpha) signaling pathway in the presence of an antagonist (AID 1259383; calls by dose curve; note: nearly all actives have a fitted effect of over 15% in size; note: potency is the fitted concentration of half-maximal effect; for activation: top concentration of the series differs between compounds). The gist of the method:
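VM7Luc4E2, endog. ER-alpha + 4×ERE-luc; charcoal-stripped FBS, phenol red-free, 5 d; 24hr plating; +10.0nM ICI-182,780 (final); cpds 15 conc, 22hr, 37C/5% CO2; ONE-Glo luminescence.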

Experiment [6] addresses Thyrotropin receptor (Homo sapiens) (UniProt P16473). Description: qHTS assay to identify small molecule antagonists of the thyroid stimulating hormone receptor (TSHR) signaling pathway (AID 1259385; calls by dose curve; note: nearly all actives have a fitted effect of over 20% in size). In short, it runs like this:
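TSHR-HEK293 cells (800/well) plated 18 h, then compounds with Ro20-1724 and TSH at 1.5 ng/mL final, 30 min at room temperature. cAMP quantified by HTRF (cAMP-d2/anti-cAMP-cryptate, 1 h); 15 concentrations in triplicate.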

The nature of experiment [7]: qHTS assay to identify small molecule agonists of the estrogen receptor alpha (ER-alpha) signaling pathway in the presence of an antagonist - cell viability counter screen (AID 1259386).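 Note: cells exposed to compounds for 22 h at 37 °C before the viability read; nearly all actives have a fitted effect of over 30% in size.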 Note: potency is the fitted concentration of half-maximal effect. In short, it runs like this: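 VM7Luc4E2, stripped-serum pre-culture 5 d; 24hr plating; +ICI-182,780 10.0nM final; cpds 15 conc, 22hr, 37C/5% CO2; CellTiter-Fluor added at 21hr, fluorescence 1hr later.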

The target in experiment [8] is Progesterone receptor (Homo sapiens) (UniProt P06401). Kind of experiment: qHTS assay to identify small molecule agonists of the progesterone receptor (PR) signaling pathway (AID 1346784; calls by dose curve; note: nearly all actives have a fitted effect of over 30% in size). In short, it runs like this:
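Beta-lactamase reporter read-out: after 16 hr compound treatment at 37C and a further 2 hr at room temperature with LiveBLAzer B/G FRET substrate, fluorescence was measured in PR-UAS-bla HEK 293T cells grown in 2% charcoal-stripped serum.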

Experiment [9] in a line: qHTS assay to identify small molecule agonists of the progesterone receptor (PR) signaling pathway - cell viability counter screen (AID 1346799; calls by dose curve; note: nearly all actives have a fitted effect of over 45% in size; note: potency is the fitted concentration of half-maximal effect). In short, it runs like this:
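Luminescence from CellTiter-Glo, added after the beta-lactamase FRET read in the same wells, gave cytotoxicity in PR-UAS-bla HEK293T cells treated with compounds for 16 hr at 37C.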

Experiment [10] can be described thus: qHTS assay to identify small molecule antagonists of the TGF-beta/Smad signaling pathway - cell viability counter screen (AID 1346824). Note: nearly all actives have a fitted effect of over 50% in size. In short, it runs like this: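 SBE-bla HEK 293T cells, incubated overnight, then compound plus 0.25 ng/mL TGF-beta1 (stock added) for 5 hr at 37 C. Viability was read in the same wells by CellTiter-Glo luminescence after 30 min at room temperature.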

Experiment [11] is described as follows: qHTS assay to identify small molecule agonists of the TGF-beta/Smad signaling pathway - cell viability counter screen (AID 1346829). Note: top concentration of the series differs between compounds; nearly all actives have a fitted effect of over 45% in size. In short, it runs like this: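 Tox21 qHTS format: SBE-bla HEK 293T cells treated with DMSO-dissolved compounds for 5 hr; CellTiter-Glo luminescence after 30 min at room temperature.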
Experiment [12] in a line: qHTS assay to identify small molecule agonists of the TGF-beta/Smad signaling pathway (AID 1346859; active = well fitted activation curve with a large enough effect in the signal ratio in the repeat runs, not every such curve was filed as active; the % refers to the signal ratio; note: series mostly up to about 77 µM). In short, it runs like this: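 SBE-bla HEK 293T, 4,000 cells/well, plated o/n; cpd in DMSO, 5 hr, 37 C/5% CO2; B/G FRET substrate 2 hr RT; ex 405, em 460/530 nm.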
Experiment [13] concerns the target Thyrotropin-releasing hormone receptor (Homo sapiens) (UniProt P34981). Description: qHTS assay to identify small molecule antagonists of the thyrotropin-releasing hormone receptor (TRHR) signaling pathway (AID 1346877; active = well fitted inhibition curve with a large enough effect in the repeat runs, not every such curve was filed as active; note: series mostly up to about 51 µM). The gist of the method: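 Intracellular calcium fluorescence, read kinetically every second over 3 min, reports TRH-evoked signalling in HEK293 cells carrying TRHR. Test compounds were added 5 min ahead of a 1 nM TRH challenge.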

Experiment [14] is described as follows: qHTS assay to identify small molecule agonists of the androgen receptor (AR) signaling pathway in the presence of an antagonist - cell viability counter screen (AID 1259379).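 Note: MDA-kb2 human breast cancer cells carrying an MMTV luciferase reporter; series mostly up to about 92 µM; nearly all actives have a fitted effect of over 25% in size.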 The gist of the method: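 Cells: MDA-kb2 (MMTV-luc, AR and GR elements), 3,000/well, 5 hr settle. Added: nilutamide 3.0uM final, then compounds (15 conc.). Incubation: 16 hr, 37C, no CO2. Read-out: CellTiter-Fluor, 1 hr, fluorescence.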

Experiment [15] deals with Progesterone receptor (Homo sapiens) (UniProt P06401). Description: qHTS assay to identify small molecule antagonists of the progesterone receptor (PR) signaling pathway (AID 1346795; active = well fitted inhibition curve with a large enough effect in the signal ratio in the repeat runs, not every such curve was filed as active; the % refers to the signal ratio; note: potency is the fitted concentration of half-maximal effect). The gist of the method: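 Read-out is fluorescence from the LiveBLAzer B/G FRET substrate, cleaved by a UAS-controlled beta-lactamase in PR-UAS-bla HEK293T cells after 16 hr exposure to compound plus 1 nM promegestone (final), followed by 2 hr at room temperature.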
Sequence of Progesterone receptor (Homo sapiens) (P06401 whole entry, looked up): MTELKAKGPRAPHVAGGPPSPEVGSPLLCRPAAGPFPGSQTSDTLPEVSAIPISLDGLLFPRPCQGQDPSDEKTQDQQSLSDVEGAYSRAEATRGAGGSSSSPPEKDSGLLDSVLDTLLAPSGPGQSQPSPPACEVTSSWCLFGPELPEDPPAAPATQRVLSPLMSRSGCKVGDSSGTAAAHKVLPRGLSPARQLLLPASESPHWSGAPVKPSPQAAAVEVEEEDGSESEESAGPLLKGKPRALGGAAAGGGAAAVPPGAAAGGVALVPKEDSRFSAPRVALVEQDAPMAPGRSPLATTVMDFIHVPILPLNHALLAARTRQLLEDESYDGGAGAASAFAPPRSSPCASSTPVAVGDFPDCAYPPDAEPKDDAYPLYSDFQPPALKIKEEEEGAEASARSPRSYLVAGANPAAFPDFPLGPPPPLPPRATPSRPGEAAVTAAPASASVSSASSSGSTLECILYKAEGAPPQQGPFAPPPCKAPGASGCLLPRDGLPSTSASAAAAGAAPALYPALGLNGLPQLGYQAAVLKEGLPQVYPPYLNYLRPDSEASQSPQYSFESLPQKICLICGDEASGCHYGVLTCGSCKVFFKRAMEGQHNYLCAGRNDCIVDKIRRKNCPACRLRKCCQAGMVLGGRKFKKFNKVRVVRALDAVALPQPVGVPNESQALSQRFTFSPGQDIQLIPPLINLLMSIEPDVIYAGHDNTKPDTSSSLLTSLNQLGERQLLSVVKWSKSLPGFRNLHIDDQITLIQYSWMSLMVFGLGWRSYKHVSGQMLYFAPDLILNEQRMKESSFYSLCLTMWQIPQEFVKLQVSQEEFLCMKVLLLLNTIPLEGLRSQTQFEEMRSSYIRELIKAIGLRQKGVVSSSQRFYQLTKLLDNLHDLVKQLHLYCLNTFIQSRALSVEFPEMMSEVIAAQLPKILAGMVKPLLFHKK

The nature of experiment [16]: qHTS assay to identify small molecule antagonists of the progesterone receptor (PR) signaling pathway - cell viability counter screen (AID 1346798). Note: nearly all actives have a fitted effect of over 50% in size. Note: potency is the fitted concentration of half-maximal effect. In short, it runs like this: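 HEK293T PR-UAS-bla, 2% charcoal-stripped FBS; 4 hr pre-plate; cpd + R5020, 16 h 37C; LiveBLAzer read first; then CellTiter-Glo 30 min RT, luminescence.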
The target in experiment [17] is Androgen receptor (Homo sapiens) (UniProt P10275). Kind of experiment: qHTS assay to identify small molecule agonists of the androgen receptor (AR) signaling pathway in the presence of an antagonist (AID 1259381; calls by dose curve; note: nearly all actives have a fitted effect of over 15% in size). In short, it runs like this:
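MDA-kb2 cells, 3,000/well, rested 5hr at 37C/0% CO2 → nilutamide 3.0uM final or buffer → compounds, 15 conc. → 16hr at 37C → ONE-Glo, 30min RT → luminescence.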

Experiment [18] in a line: qHTS assay to identify small molecule agonists or antagonists of the thyroid stimulating hormone receptor (TSHR) signaling pathway - wild type cell line counter screen (AID 1259384; calls by dose curve). The gist of the method: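 Wild-type Hek293 cells, 800/well, 18 h at 37C, then compound with Ro20-1724 for 30 min RT. cAMP by HTRF (cAMP-d2/anti-cAMP cryptate), 1 h RT, fluorescence read. 15 concentrations, triplicates.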

Experiment [19] can be described thus: qHTS assay to identify small molecule agonists of the estrogen receptor beta (ER-beta) signaling pathway - cell viability counter screen (AID 1259380). Note: nearly all actives have a fitted effect of over 30% in size. Note: potency is the fitted concentration of half-maximal effect. The gist of the method: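 HEK293T ER-beta-UAS-bla; 2% CS-FBS; 6 hr pre-plate, 16 hr cpd at 37C/5% CO2; LiveBLAzer read first, then CellTiter-Glo 30 min RT, luminescence.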

Sequence of Estrogen receptor beta (Homo sapiens) (Q92731 whole entry, looked up): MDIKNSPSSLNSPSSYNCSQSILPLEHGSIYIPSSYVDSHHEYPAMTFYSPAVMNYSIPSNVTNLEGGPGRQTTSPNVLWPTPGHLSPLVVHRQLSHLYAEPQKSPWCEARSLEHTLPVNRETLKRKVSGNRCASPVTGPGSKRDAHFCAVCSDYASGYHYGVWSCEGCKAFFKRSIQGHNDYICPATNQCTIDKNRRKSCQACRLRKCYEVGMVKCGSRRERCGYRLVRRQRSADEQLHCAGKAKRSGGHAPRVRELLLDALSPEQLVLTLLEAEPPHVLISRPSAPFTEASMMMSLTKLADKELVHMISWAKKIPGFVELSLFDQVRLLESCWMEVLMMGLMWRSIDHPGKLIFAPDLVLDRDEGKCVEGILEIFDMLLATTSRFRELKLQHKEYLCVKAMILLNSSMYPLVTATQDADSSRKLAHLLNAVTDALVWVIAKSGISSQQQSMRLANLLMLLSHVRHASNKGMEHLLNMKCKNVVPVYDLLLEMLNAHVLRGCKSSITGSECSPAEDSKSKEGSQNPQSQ
Sequence of Estrogen receptor (Homo sapiens) (P03372 whole entry, looked up): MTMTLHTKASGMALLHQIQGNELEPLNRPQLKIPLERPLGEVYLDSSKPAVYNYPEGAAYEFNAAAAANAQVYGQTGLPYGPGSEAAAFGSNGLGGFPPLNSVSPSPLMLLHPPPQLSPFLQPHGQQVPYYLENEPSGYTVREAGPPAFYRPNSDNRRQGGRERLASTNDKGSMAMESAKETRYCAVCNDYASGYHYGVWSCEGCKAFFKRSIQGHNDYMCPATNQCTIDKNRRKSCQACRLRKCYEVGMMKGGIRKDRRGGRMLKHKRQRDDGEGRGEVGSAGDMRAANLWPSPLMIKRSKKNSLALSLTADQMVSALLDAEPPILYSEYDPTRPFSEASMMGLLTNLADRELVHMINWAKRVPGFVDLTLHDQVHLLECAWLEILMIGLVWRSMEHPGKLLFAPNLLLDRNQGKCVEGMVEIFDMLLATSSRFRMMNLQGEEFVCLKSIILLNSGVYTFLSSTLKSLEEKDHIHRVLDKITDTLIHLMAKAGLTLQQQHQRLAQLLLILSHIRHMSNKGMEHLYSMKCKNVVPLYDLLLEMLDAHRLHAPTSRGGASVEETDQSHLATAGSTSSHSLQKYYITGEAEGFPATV
Sequence of Thyrotropin-releasing hormone receptor (Homo sapiens) (P34981 whole entry, looked up): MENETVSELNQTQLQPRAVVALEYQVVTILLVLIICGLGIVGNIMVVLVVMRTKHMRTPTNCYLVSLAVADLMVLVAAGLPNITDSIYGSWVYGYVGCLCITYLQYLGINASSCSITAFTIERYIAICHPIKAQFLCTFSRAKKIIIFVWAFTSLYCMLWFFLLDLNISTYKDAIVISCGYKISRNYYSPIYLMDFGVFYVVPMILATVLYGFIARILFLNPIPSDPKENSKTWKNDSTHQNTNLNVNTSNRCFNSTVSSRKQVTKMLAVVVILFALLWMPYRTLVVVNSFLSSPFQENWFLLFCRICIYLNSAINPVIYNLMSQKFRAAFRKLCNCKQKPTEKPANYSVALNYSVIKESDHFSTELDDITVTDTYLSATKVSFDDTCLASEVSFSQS
Sequence of Thyrotropin receptor (Homo sapiens) (P16473 whole entry, looked up): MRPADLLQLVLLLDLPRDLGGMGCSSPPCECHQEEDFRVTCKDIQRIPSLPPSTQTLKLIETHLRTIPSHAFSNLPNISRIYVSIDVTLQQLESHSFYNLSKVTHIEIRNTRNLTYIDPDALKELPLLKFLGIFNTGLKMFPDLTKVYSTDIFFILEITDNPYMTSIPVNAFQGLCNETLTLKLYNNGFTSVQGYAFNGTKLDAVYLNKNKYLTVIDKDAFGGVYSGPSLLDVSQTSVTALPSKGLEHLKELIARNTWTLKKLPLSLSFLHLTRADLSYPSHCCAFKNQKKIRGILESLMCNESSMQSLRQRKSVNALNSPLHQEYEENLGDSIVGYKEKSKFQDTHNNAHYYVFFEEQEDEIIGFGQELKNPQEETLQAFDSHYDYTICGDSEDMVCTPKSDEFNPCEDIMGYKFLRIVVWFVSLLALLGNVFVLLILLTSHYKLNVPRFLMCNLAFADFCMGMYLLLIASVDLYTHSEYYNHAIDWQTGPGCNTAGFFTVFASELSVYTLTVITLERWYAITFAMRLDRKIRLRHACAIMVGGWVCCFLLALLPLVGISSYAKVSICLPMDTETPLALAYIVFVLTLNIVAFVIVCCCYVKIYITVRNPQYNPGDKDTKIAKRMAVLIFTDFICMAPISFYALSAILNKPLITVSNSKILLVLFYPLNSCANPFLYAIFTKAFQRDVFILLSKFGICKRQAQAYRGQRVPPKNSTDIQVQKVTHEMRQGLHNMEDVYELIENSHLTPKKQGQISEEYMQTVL
Sequence of Androgen receptor (Homo sapiens) (P10275 whole entry, looked up): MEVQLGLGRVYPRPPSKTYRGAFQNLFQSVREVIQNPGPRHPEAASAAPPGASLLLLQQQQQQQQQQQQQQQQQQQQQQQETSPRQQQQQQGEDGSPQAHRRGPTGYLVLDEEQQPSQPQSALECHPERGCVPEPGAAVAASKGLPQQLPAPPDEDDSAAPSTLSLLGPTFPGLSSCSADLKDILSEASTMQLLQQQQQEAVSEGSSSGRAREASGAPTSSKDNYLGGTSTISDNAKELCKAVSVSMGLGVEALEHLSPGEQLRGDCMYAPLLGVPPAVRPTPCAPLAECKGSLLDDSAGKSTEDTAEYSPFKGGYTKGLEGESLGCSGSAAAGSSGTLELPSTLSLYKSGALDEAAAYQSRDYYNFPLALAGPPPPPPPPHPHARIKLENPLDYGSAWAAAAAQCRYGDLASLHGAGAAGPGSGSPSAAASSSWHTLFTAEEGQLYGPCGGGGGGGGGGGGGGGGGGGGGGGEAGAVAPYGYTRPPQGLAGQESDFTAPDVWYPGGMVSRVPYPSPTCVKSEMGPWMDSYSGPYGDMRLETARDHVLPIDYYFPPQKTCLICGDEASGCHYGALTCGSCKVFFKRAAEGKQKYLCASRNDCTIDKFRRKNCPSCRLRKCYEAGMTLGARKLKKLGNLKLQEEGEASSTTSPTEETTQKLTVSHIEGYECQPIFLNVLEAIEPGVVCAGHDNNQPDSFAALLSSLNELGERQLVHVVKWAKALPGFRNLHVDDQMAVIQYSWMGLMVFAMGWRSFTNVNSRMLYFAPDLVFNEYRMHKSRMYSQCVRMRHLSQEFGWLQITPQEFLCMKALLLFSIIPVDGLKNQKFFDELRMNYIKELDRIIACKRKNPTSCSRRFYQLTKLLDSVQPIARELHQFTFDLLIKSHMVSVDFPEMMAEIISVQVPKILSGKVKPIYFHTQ

In the case of `c1ccc(CCNc2nc(-c3ccccc3)cs2)cc1`, the Potency entry in experiment [1], in experiment [2], in [3], in experiment [4], in [6] and in experiment [7] was “inactive” in each case. Also, the Potency entry in experiment [8] and in [9] was “inactive” in each case. Besides, the Potency in experiment [5] was 0.944 µM (active). Also, the compound was called inactive in experiment [10], in experiment [11], in [12] and in experiment [13].

As to `SCCOCCOCCS`, the Potency result in experiment [1], in experiment [14], in [4], in experiment [5], in [7] and in [8] was “inactive” each time. Besides, the Potency result in experiment [15], in [16] and in experiment [9] was “inactive” throughout. The outcome in [10], in experiment [11], in experiment [12] and in experiment [13] was inactive.

Turning to `CCOc1cc(OCC)c(C(C)=O)cc1OCC`, the Potency entry in experiment [2], in experiment [3], in [17], in experiment [4], in experiment [5] and in experiment [6] was “inactive” in each case. Also, the Potency entry in [8], in experiment [16] and in [9] was “inactive” in each case. For the same compound, the result in experiment [18], in experiment [10], in [11], in experiment [12] and in [13] was inactive. Further, the Potency in experiment [7] is 21.3 µM (active).

With `C=CC(C)(O)CC/C=C(/C)CCC=C(C)C` (centres undefined), the Potency result in experiment [2], in experiment [3], in experiment [19], in experiment [4], in experiment [7] and in experiment [8] was “inactive” throughout. Besides, the Potency entry in experiment [15], in experiment [16] and in [9] was “inactive” in each case. Moreover, the result in [10], in experiment [11], in [12] and in experiment [13] was inactive.

In the case of `Cc1cccc(C)c1NC(=O)CN1CCCC1`, the Potency entry in [1], in experiment [2], in [3], in experiment [4], in experiment [6] and in experiment [7] was “inactive” throughout. Besides, the Potency entry in [16] is “inactive”. Further, the compound was called inactive in [18], in experiment [10], in experiment [11] and in experiment [12].

`CCCCCCOC(=O)c1ccccc1`: the Potency result in [1], in [2], in experiment [3], in [14], in [5] and in [6] was “inactive” throughout. Moreover, the Potency result in experiment [7] and in [8] was “inactive” in each case. The Potency is 27.3 µM (active) in [19], 15.4 µM (active) in [16] and 17.2 µM (active) in [9]. Also, the result in experiment [18], in experiment [10], in experiment [12] and in experiment [13] was inactive.

`O=[N+]([O-])c1ccccc1CCO`: the Potency result in experiment [1], in [2], in experiment [3], in [14], in experiment [19] and in experiment [4] was “inactive” in each case. Moreover, the Potency result in [6], in [7], in experiment [8], in experiment [15] and in experiment [16] was “inactive” each time. In addition, the compound was called inactive in experiment [18], in [10], in experiment [11], in experiment [12] and in experiment [13].

On to `Nc1ccc(C(=O)Oc2ccccc2)c(O)c1`, for which the Potency result in experiment [1], in [14], in experiment [19], in experiment [4], in experiment [5] and in experiment [6] was “inactive” throughout. Moreover, the Potency entry in experiment [7], in experiment [8], in experiment [16] and in experiment [9] was “inactive” each time. For the same compound, the Potency in experiment [15] was 23.7 µM (active). The call in [10], in experiment [11], in experiment [12] and in [13] was inactive.

With `COc1ccc(/C=C/c2cc(OC)cc(=O)o2)cc1`, the Potency entry in [1], in experiment [2], in experiment [3], in [14], in experiment [4] and in [5] was “inactive” each time. Also, the Potency entry in experiment [7], in experiment [8] and in experiment [15] was “inactive” in each case. The compound was called inactive in experiment [10], in experiment [11], in experiment [12] and in [13].
